These results are taken from PubChem BioAssay.

Each structure is given as a SMILES string. Activity calls are given as the source filed them. The rule behind the calls is not given here.

The experiment deals with Aerobactin synthetase IucA (Klebsiella pneumoniae hvKP1). The experiment is described as follows: IucA enzyme inhibition, primary screen, biochemical, Spectrum library (AID 1346200).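 Note: 100% = wells without compound and 0% = wells lacking enzyme.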 The note with it: malachite green pyrophosphate, A620, at 8 µM, active compounds read low.
For `COc1ccc(CC(=O)c2ccc(O)cc2O)cc1`, the activity remaining is 111% (inactive).
Turning to `NC(N)=Nc1nc(CSCC/C(N)=N\S(N)(=O)=O)cs1`, the activity remaining is 113% (inactive).
Next, `CC(=O)OCC(=O)[C@H]1CCC2C3CC=C4C[C@@H](O)CC[C@]4(C)C3CC[C@@]21C` (stereo not given in full): 92.3% (inactive); `COc1cc(O)c(C(=O)/C=C/c2ccc(OC)c(O)c2)c(OC)c1`: 105% (inactive); `COc1ccc2ccc(=O)oc2c1`: 114% (inactive).
Next, `CCN(CC)C(C)CN1c2ccccc2Sc2ccccc21` (stereo not given): 109% (inactive); `CO[C@@]1(NC(=O)Cc2cccs2)C(=O)N2C(C(=O)O)=C(COC(N)=O)CS[C@@H]21`: 108% (inactive); `CCc1c2c(nc3ccc(OC(=O)N4CCC(N5CCCCC5)CC4)cc13)-c1cc3c(c(=O)n1C2)COC(=O)[C@]3(O)CC`: 90% (inactive).
Next, `N.N.O=C(O)C1(C(=O)O)CCC1.[Pt]`: 94.6% (inactive); `COc1cc(O)c2c(=O)cc(C)oc2c1CC=C(C)C`: 83.4% (inactive).
For the compound `CC(=O)Oc1ccc2c(c1)CCC1C2CC[C@@]2(C)C1CC[C@@H]2OC(C)=O` (stereo not given in full), the activity remaining was 120% (inactive).
For the compound `CC(N)C12CC3CC(CC(C3)C1)C2` (stereo not given), the activity remaining is 115% (inactive).
On to `COc1c2ccoc2cc2oc(=O)ccc12`, for which the activity remaining was 102% (inactive).
Next, `CC(=O)c1c(O)cc(O)cc1O`: 94.3% (inactive); `c1ccc(CN(CC2=NCCN2)c2ccccc2)cc1`: 120% (inactive).
Next, `Cc1cccc2c3c(ccc12)C1=C(C(=O)C3=O)C(C)CO1` (stereo not given): 114% (inactive).
Turning to `Cc1nc(N)cc(C[n+]2csc(CCO)c2C)n1`, the activity remaining is 83.3% (inactive).
In the case of `NC(=O)NC1NC(=O)NC1=O` (stereo not given) it was 113% (inactive); in that of `CC[C@H](CCC(C)[C@H]1CCC2C3CCC4C[C@@H](O)CC[C@]4(C)C3CC[C@@]21C)C(C)C` (stereo not given in full), 102% (inactive).
For the compound `CC(=O)NC(C(=O)O)C(C)(C)SN=O` (stereo not given), the activity remaining was 97% (inactive).
Next, `Cc1c(S(=O)(=O)O)oc2c1C(=O)C(=O)c1c-2ccc2c1CCCC2(C)C`: 127% (inactive); `C[C@]12CCC(=O)C=C1CCC1C2C(=O)C[C@@]2(C)C1CC[C@]2(O)C(=O)CO` (stereo not given in full): 111% (inactive).
For `CCCCCCCC/C=C/CCCCCCCCOP(=O)([O-])OCC[N+](C)(C)C`, the activity remaining is 96.1% (inactive).
Take `C[C@H]1O[C@@H](O[C@H]2[C@@H](O)C[C@H](O[C@H]3[C@@H](O)C[C@H](O[C@H]4CC[C@]5(C)C6C[C@@H](O)[C@]7(C)[C@@H](C8=CC(=O)OC8)CC[C@]7(O)C6CC[C@@H]5C4)O[C@@H]3C)O[C@@H]2C)C[C@H](O)[C@@H]1O` (stereo not given in full): the activity remaining was 118% (inactive).
Next, `CCn1cc(C(=O)O)c(=O)c2cc(F)c(N3CCNCC3)nc21`: 91.3% (inactive); `COc1ccc(-c2cc(=O)c3ccccc3o2)cc1OC`: 109% (inactive); `Cc1[nH]c(C)c(Cl)c(=O)c1Cl`: 121% (inactive).
Take `CC(=O)O[C@@](C)(CCC=C(C)C)C1CC=C(C)CC1` (stereo not given in full): the activity remaining is 91.6% (inactive).
In the case of `CCCCC(CC)CN1CN(CC(CC)CCCC)CC(C)(N)C1` (stereo not given) it was 89.7% (inactive); in that of `CC12CCCC(O)(C1)C1CC(C)(C)C1CC2` (stereo not given), 91.8% (inactive).
In the case of `O=C(Nc1ccc(C(=O)O)c(O)c1)c1ccccc1` it was 89.3% (inactive).
Next, `C=C1C2CC[C@@]3(C)[C@H](c4ccoc4)OC(=O)C[C@]13O[C@H]1CC(=O)C(C)(C)[C@H](C(O)C(=O)OC)[C@@]21C` (stereo not given in full): 95.2% (inactive).
As to `Cc1cc(O)cc(O)c1C(=O)O`, the activity remaining is 113% (inactive).
On to `CC1(C)CC[C@]2(C)CC[C@]3(C)C(=CCC4[C@@]5(C)CC[C@H](O)C(C)(C)C5CC[C@]43C)C2C1` (stereo not given in full), for which the activity remaining was 121% (inactive).
In the case of `COc1c(O)cccc1O` it was 87.7% (inactive).
In the case of `CCC(C)C(NC)C(=O)O` (stereo not given) it was 116% (inactive).
In the case of `CC1=C(C(=O)O)N2C(=O)[C@@H](NC(=O)C(N)c3ccccc3)[C@H]2SC1` (stereo not given in full) it was 104% (inactive).
Take `Cc1onc(-c2ccccc2)c1-c1ccc(S(N)(=O)=O)cc1`: the activity remaining was 103% (inactive).
`C=CCSCC1Nc2cc(Cl)c(S(N)(=O)=O)cc2S(=O)(=O)N1` (stereo not given): the activity remaining is 91.6% (inactive).
Next, `NC(=O)N/N=C/c1ccc([N+](=O)[O-])o1`: 94.6% (inactive).
